Experimental data as given in PubChem BioAssay AID1159580 (chemical genetic matrix, 2015).
The whole screen tested about 5,500 compounds, of which about 2,000 (36%) were called active. About 18% were inconclusive and are not listed. Some of the results follow. Unmarked numbers belong to inactive results. Cut-off read from the data, not from the text of the source: active = normalized growth mostly below about 0.91 (no sharp cut-off); inconclusive = no clear call, values can overlap the other calls; inactive = mostly above about 0.92.

Test: chemical genetic growth profiling, strain panel (AID 1159580);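 note: tested at 20 µM; growth read once vehicle control cultures reached saturation at 30 °C; 1 = growth at the plate median or of vehicle wells; lower values mean less growth of the strain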
Conditions: growth OD
[1] = S. cerevisiae deletion strains, locus YBR229C, strain ROT2, hits give low values
[2] = S. cerevisiae deletion strains, locus YDL101C, strain DUN1, hits give low values
[3] = S. cerevisiae deletion strains, locus YDR150W, strain NUM1, hits give low values
[4] = S. cerevisiae deletion strains, locus YEL061C, strain CIN8, hits give low values
[5] = S. cerevisiae deletion strains, locus YHR030C, strain SLT2, hits give low values
[6] = S. cerevisiae deletion strains, locus YJR043C, strain POL32, hits give low values
[7] = S. cerevisiae deletion strains, locus YLR039C, strain RIC1, hits give low values
[8] = S. cerevisiae deletion strains, locus YLR262C, strain YPT6, hits give low values
[9] = S. cerevisiae deletion strains, locus YMR307W, strain GAS1, hits give low values
[10] = S. cerevisiae deletion strains, locus YNL153C, strain GIM3, hits give low values
[11] = S. cerevisiae deletion strains, locus YPL241C, strain CIN2, hits give low values

O=C(O)CCS(=O)(=O)/C=C/c1ccccc1
normalized growth (S. cerevisiae deletion strains, locus YAL013W, strain DEP1, hits give low values): 0.995
normalized growth [1]: 0.989
normalized growth (S. cerevisiae deletion strains, locus YCL061C, strain MRC1, hits give low values): 1
normalized growth [2]: 1.04
normalized growth [3]: 0.984
normalized growth [4]: 1
normalized growth (S. cerevisiae deletion strains, locus YGR078C, strain PAC10, hits give low values): 1.02
normalized growth [5]: 0.996
normalized growth (S. cerevisiae deletion strains, locus YHR087W, strain rtc3, hits give low values): 1.01
normalized growth (S. cerevisiae deletion strains, locus YJL187C, strain SWE1, hits give low values): 0.992
normalized growth [6]: 0.989
normalized growth (S. cerevisiae deletion strains, locus YJR075W, strain HOC1, hits give low values): 1
normalized growth (S. cerevisiae deletion strains, locus YKL190W, strain CNB1, hits give low values): 0.979
normalized growth [7]: 0.989
normalized growth (S. cerevisiae deletion strains, locus YLR058C, strain SHM2 (second series), hits give low values): 0.982
normalized growth (S. cerevisiae deletion strains, locus YLR085C, strain ARP6, hits give low values): 0.988
normalized growth [8]: 1
normalized growth (S. cerevisiae deletion strains, locus YML094W, strain GIM5, hits give low values): 1.11
normalized growth (S. cerevisiae deletion strains, locus YMR219W, strain ESC1, hits give low values): 0.991
normalized growth (S. cerevisiae deletion strains, locus YMR263W, strain SAP30, hits give low values): 0.955
normalized growth [9]: 0.951
normalized growth [10]: 1.01
normalized growth (S. cerevisiae deletion strains, locus YNL298W, strain CLA4 (second series), hits give low values): 0.997
normalized growth (S. cerevisiae deletion strains, locus YNL322C, strain KRE1, hits give low values): 0.992
normalized growth (S. cerevisiae deletion strains, locus YNR030W, strain Alg12, hits give low values): 1.03
normalized growth (S. cerevisiae deletion strains, locus YPL055C, strain LGE1, hits give low values): 1.02
normalized growth [11]: 1.12
normalized growth (S. cerevisiae deletion strains, locus YPR135W, strain CTF4, hits give low values): 1.08

Oc1cc(O)cc(/C=C/c2ccccc2)c1
normalized growth (S. cerevisiae deletion strains, locus YBR021W, strain FUR4, hits give low values): 1.1
normalized growth [1]: 1
normalized growth (S. cerevisiae deletion strains, locus YCL029C, strain bik1, hits give low values): 0.973
normalized growth (S. cerevisiae deletion strains, locus YDL035C, strain GPR1, hits give low values): 1.01
normalized growth (S. cerevisiae deletion strains, locus YDL074C, strain BRE1, hits give low values): 0.983
normalized growth [2]: 0.978
normalized growth (S. cerevisiae deletion strains, locus YDL185W, strain tfp1, hits give low values): 0.959
normalized growth (S. cerevisiae deletion strains, locus YDL192W, strain arf1, hits give low values): 0.977
normalized growth (S. cerevisiae deletion strains, locus YDR101C, strain arx1, hits give low values): 1.04
normalized growth [3]: 0.998
normalized growth (S. cerevisiae deletion strains, locus YDR162C, strain NBP2, hits give low values): 0.996
normalized growth (S. cerevisiae deletion strains, locus YDR318W, strain mcm21, hits give low values): 0.965
normalized growth (S. cerevisiae deletion strains, locus YDR388W, hits give low values): 0.987
normalized growth (S. cerevisiae deletion strains, locus YDR502C, strain sam2, hits give low values): 0.962
normalized growth [4]: 1
normalized growth (S. cerevisiae deletion strains, locus YER110C, hits give low values): 0.977
normalized growth (S. cerevisiae deletion strains, locus YER155C, strain BEM2, hits give low values): 0.995
normalized growth (S. cerevisiae deletion strains, locus YER167W, strain BCK2, hits give low values): 1.01
normalized growth (S. cerevisiae deletion strains, locus YGL078C, strain dbp3, hits give low values): 0.953
normalized growth (S. cerevisiae deletion strains, locus YGL086W, strain mad1, hits give low values): 0.995
normalized growth (S. cerevisiae deletion strains, locus YGL248W, strain PDE1, hits give low values): 0.957
normalized growth (S. cerevisiae deletion strains, locus YGR135W, strain pre9, hits give low values): 0.921
normalized growth (S. cerevisiae deletion strains, locus YGR252W, strain gcn5, hits give low values): 0.88
normalized growth [5]: 1
normalized growth (S. cerevisiae deletion strains, locus YHR079C, strain IRE1 (second series), hits give low values): 0.976
normalized growth (S. cerevisiae deletion strains, locus YHR094C, strain hxt1, hits give low values): 0.987
normalized growth (S. cerevisiae deletion strains, locus YHR129C, strain ARP1, hits give low values): 0.99
normalized growth (S. cerevisiae deletion strains, locus YHR200W, strain rpn10, hits give low values): 0.981
normalized growth (S. cerevisiae deletion strains, locus YIL066C, strain RNR3, hits give low values): 1.01
normalized growth (S. cerevisiae deletion strains, locus YIL073C, strain SPO22, hits give low values): 0.963
normalized growth (S. cerevisiae deletion strains, locus YIL125W, strain kgd1, hits give low values): 1.01
normalized growth (S. cerevisiae deletion strains, locus YIR030C, strain dcg1, hits give low values): 0.983
normalized growth (S. cerevisiae deletion strains, locus YJL095W, strain BCK1, hits give low values): 0.961
normalized growth (S. cerevisiae deletion strains, locus YJL134W, strain LCB3, hits give low values): 1.01
normalized growth (S. cerevisiae deletion strains, locus YJL168C, strain set2, hits give low values): 0.974
normalized growth (S. cerevisiae deletion strains, locus YJL187C, strain SWE1 (second series), hits give low values): 0.966
normalized growth [6]: 1.03
normalized growth (S. cerevisiae deletion strains, locus YKL009W, strain mrt4, hits give low values): 0.964
normalized growth (S. cerevisiae deletion strains, locus YKL068W, hits give low values): 0.994
normalized growth (S. cerevisiae deletion strains, locus YKL085W, strain MDH1 (second series), hits give low values): 0.994
normalized growth (S. cerevisiae deletion strains, locus YKL085W, strain MDH1, hits give low values): 0.994
normalized growth (S. cerevisiae deletion strains, locus YKR001C, strain vps1, hits give low values): 0.987
normalized growth [7]: 1.03
normalized growth (S. cerevisiae deletion strains, locus YLR058C, strain SHM2, hits give low values): 0.996
normalized growth (S. cerevisiae deletion strains, locus YLR102C, strain apc9, hits give low values): 0.992
normalized growth [8]: 1.02
normalized growth (S. cerevisiae deletion strains, locus YLR268W, strain sec22, hits give low values): 1.02
normalized growth (S. cerevisiae deletion strains, locus YLR330W, strain CHS5, hits give low values): 0.993
normalized growth (S. cerevisiae deletion strains, locus YLR342W, strain FKS1 (second series), hits give low values): 1.07
normalized growth (S. cerevisiae deletion strains, locus YLR371W, strain rom2, hits give low values): 0.933
normalized growth (S. cerevisiae deletion strains, locus YLR418C, strain cdc73, hits give low values): 0.797 (active)
normalized growth (S. cerevisiae deletion strains, locus YML016C, strain PPZ1, hits give low values): 0.998
normalized growth (S. cerevisiae deletion strains, locus YML032C, strain rad52, hits give low values): 0.993
normalized growth (S. cerevisiae deletion strains, locus YML124C, strain tub3, hits give low values): 0.982
normalized growth (S. cerevisiae deletion strains, locus YMR078C, strain ctf18, hits give low values): 0.984
normalized growth (S. cerevisiae deletion strains, locus YMR223W, strain ubp8, hits give low values): 0.977
normalized growth [9]: 1
normalized growth (S. cerevisiae deletion strains, locus YNL067W, strain RPL9B, hits give low values): 0.968
normalized growth (S. cerevisiae deletion strains, locus YNL128W, strain TEP1, hits give low values): 0.977
normalized growth [10]: 0.96
normalized growth (S. cerevisiae deletion strains, locus YNL233W, strain BNI4, hits give low values): 0.981
normalized growth (S. cerevisiae deletion strains, locus YNL250W, strain rad50, hits give low values): 0.935
normalized growth (S. cerevisiae deletion strains, locus YNL271C, strain bni1, hits give low values): 0.984
normalized growth (S. cerevisiae deletion strains, locus YNL298W, strain CLA4, hits give low values): 1.02
normalized growth (S. cerevisiae deletion strains, locus YNL307C, strain MCK1, hits give low values): 0.991
normalized growth (S. cerevisiae deletion strains, locus YNR052C, strain pop2, hits give low values): 0.977
normalized growth (S. cerevisiae deletion strains, locus YOL006C, strain TOP1, hits give low values): 1.15
normalized growth (S. cerevisiae deletion strains, locus YOL012C, strain htz1): 1.16
normalized growth (S. cerevisiae deletion strains, locus YOL147C, strain pex11, hits give low values): 0.977
normalized growth (S. cerevisiae deletion strains, locus YOR061W, strain CKA2, hits give low values): 1.01
normalized growth (S. cerevisiae deletion strains, locus YOR069W, strain VPS5, hits give low values): 0.989
normalized growth (S. cerevisiae deletion strains, locus YOR136W, strain idh2, hits give low values): 0.984
normalized growth (S. cerevisiae deletion strains, locus YOR144C, strain elg1, hits give low values): 0.999
normalized growth (S. cerevisiae deletion strains, locus YOR184W, strain ser1, hits give low values): 1.05
normalized growth (S. cerevisiae deletion strains, locus YOR316C, strain cot1, hits give low values): 0.984
normalized growth [11]: 1
normalized growth (S. cerevisiae deletion strains, locus YPR119W, strain clb2, hits give low values): 0.978
normalized growth (S. cerevisiae deletion strains, locus YPR141C, strain kar3, hits give low values): 0.969
normalized growth (S. cerevisiae deletion strains, locus YPR163C, strain tif3, hits give low values): 0.99
normalized growth (S. cerevisiae deletion strains, locus YPR167C, strain met16, hits give low values): 0.957
normalized growth (S. cerevisiae deletion strains, strain wtn01, hits give low values): 1
normalized growth (S. cerevisiae strains, strain wild type, hits give low values): 1.01
